According to PubChem BioAssay (Tox21):
Results filed as inconclusive are left out. Active and inactive are the calls of the source. Unless noted, calls follow the shape of the dose curve; as a rule, active = well fitted curve in the direction sought with a large enough effect in the repeat runs; inconclusive = weak or mixed curves; inactive = no such curve, though single readings can be large; an effect the other way counts as inactive or inconclusive.

How the values were obtained:
[1] = qHTS assay for small molecule agonists of the p53 signaling pathway (AID 651631; calls by dose curve; also: nearly all actives have a fitted effect of over 15% in size; also: potency is read from the fitted curve at half-maximal effect)
Method in brief: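 HCT-116 cells carrying a stable p53 response element–beta-lactamase reporter were plated, rested 5 h at 37 °C, then exposed to compound in DMSO for 16 h at 37 °C; reporter activity was read as FRET substrate fluorescence after 2 h at room temperature.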

[2] = qHTS assay for small molecules that induce genotoxicity in human embryonic kidney cells expressing luciferase-tagged ATAD5 (AID 651632); also: nearly all actives have a fitted effect of over 15% in size
Method in brief: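 Increased luciferase signal from ATAD5-tagged reporter cells indicates DNA-damage-driven ATAD5 induction. HEK293T cells are treated for 16 hr at 37C before detection with Amplite.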

[3] = qHTS assay for small molecule agonists of the p53 signaling pathway - cell viability (AID 651633; calls by dose curve; also: nearly all actives have a fitted effect of over 30% in size)
Method in brief: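 Viability counter-read: CellTiter-Glo luminescence (30 min, room temperature) in the same p53RE-bla plates. These plates had been exposed to compounds for 16 h at 37 C.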

[4] = qHTS assay for small molecules that induce genotoxicity in human embryonic kidney cells expressing luciferase-tagged ATAD5 - cell viability (AID 651634; calls by dose curve; also: nearly all actives have a fitted effect of over 25% in size)
Method in brief: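 Cytotoxicity counterscreen in HEK293T cells bearing an ATAD5-luciferase reporter: live-cell protease activity measured by CellTiter-Fluor fluorescence after 15.5 hr compound exposure.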

[5] = qHTS assay to test for compound auto fluorescence at 590 nm (red) in HepG2 cells (AID 720674)
Method in brief: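 1 hr compound incubation on HepG2 cells, 37 C, 5% CO2; plate read ex 540 nm / em 590 nm; intensities reported as Rose Bengal sodium equivalents.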

[6] = qHTS assay to test for compound auto fluorescence at 535 nm (green) in HepG2 cells (AID 720675)
[7] = qHTS assay to test for compound auto fluorescence at 460 nm (blue) in HEK293 cells (AID 720678)
Method in brief: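 Auto fluorescence in the blue band was quantified as triamterene equivalency. HEK293 cells were seeded at 2,000/well, dosed after a 4-5 hr attachment, and kept overnight at 37C before the 405/460 nm reading.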

[8] = qHTS assay to test for compound auto fluorescence at 535 nm (green) in HEK293 cells (AID 720680)
[9] = qHTS assay to test for compound auto fluorescence at 460 nm (blue) in HEK293 cell free culture (AID 720681)
Method in brief: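 Blue fluorescence (Ex 405/Em 460 nm, triamterene-equivalent) was read immediately after pin transfer of compound or DMSO into medium (DMEM, 10% FBS) without cells.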

[10] = qHTS assay to test for compound auto fluorescence at 535 nm (green) in HEK293 cell free culture (AID 720682)
Method in brief: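 Read-out: 485/535 nm fluorescence intensity, calibrated against fluorescein. Medium only (DMEM + 10% FBS, no cells); test compound or DMSO vehicle added by pintool before plate reading.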

[11] = qHTS assay to test for compound auto fluorescence at 590 nm (red) in HEK293 cell free culture (AID 720683)
Method in brief: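 Red-channel autofluorescence of compounds in culture medium (DMEM, 10% FBS), no cells, measured at 540/590 nm. Rose Bengal sodium is the reference fluorophore for equivalence.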

[12] = qHTS assay to test for compound auto fluorescence at 590 nm (red) in HepG2 cell free culture (AID 720684)
Method in brief: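 Steps: dispense MEM/10% FBS medium, no cells; pin compound or DMSO vehicle; read red channel, Ex/Em 540/590 nm. Output given as Rose Bengal sodium equivalents.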

[13] = qHTS assay to test for compound auto fluorescence at 460 nm (blue) in HepG2 cell free culture (AID 720685)
Method in brief: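 Compound (23 nL) or DMSO pinned into cell-free MEM with 10% FBS; blue fluorescence read at 405/460 nm excitation/emission, expressed as auto-fluorescence equivalency to triamterene.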

[14] = qHTS assay to test for compound auto fluorescence at 535 nm (green) in HepG2 cell free culture (AID 720686)
[15] = qHTS assay to test for compound auto fluorescence at 460 nm (blue) in HepG2 cells (AID 720687)
Method in brief: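 Blue-channel autofluorescence (Ex/Em 405/460 nm, triamterene-equivalent) was measured after 1 hr compound exposure at 37 C, 5% CO2. Cells were HepG2, plated overnight at 37 C in MEM plus 10% FBS.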

[16] = qHTS assay for small molecule disruptors of the mitochondrial membrane potential - cell viability (AID 720634; calls by dose curve;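 also: human HepG2 liver cancer cells; nearly all actives have a fitted effect of over 20% in size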)
Method in brief: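 After overnight attachment at 37 C, HepG2 cells received compound or DMSO vehicle for 1 hr. Viability is then taken from ATP-driven luminescence following a 30 min room-temperature CellTiter-Glo step.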

[17] = qHTS assay for small molecule disruptors of the mitochondrial membrane potential (AID 720635); also: potency is read from the fitted curve at half-maximal effect
Method in brief: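 Mitochondrial membrane potential tracked with Mito-MPS dye, red aggregates (ex 540/em 590 nm) against green monomers (ex 490/em 535 nm). Compound treatment 1 hr at 37C, dye 30 min in HepG2.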

[18] = qHTS assay to test for compound auto fluorescence at 590 nm (red) in HEK293 cells (AID 720679)
Method in brief: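 Autofluorescence equivalency to Rose Bengal sodium, 540/590nm, in HEK293 cells exposed overnight to 23 nL compound per well.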

[19] = target: Glucocorticoid receptor (Homo sapiens) (UniProt P04150); experiment: qHTS assay to identify small molecule agonists of the glucocorticoid receptor (GR) signaling pathway (AID 720691; active = well fitted activation curve with a large enough effect in the signal ratio in the repeat runs, not every such curve was filed as active; the % refers to the signal ratio); settings: GR-bla HeLa, beta-lactamase reporter ratio, 18 h; activation: at 62.4 µM (top of the series)
Chain of Glucocorticoid receptor (Homo sapiens) (P04150 whole entry, looked up): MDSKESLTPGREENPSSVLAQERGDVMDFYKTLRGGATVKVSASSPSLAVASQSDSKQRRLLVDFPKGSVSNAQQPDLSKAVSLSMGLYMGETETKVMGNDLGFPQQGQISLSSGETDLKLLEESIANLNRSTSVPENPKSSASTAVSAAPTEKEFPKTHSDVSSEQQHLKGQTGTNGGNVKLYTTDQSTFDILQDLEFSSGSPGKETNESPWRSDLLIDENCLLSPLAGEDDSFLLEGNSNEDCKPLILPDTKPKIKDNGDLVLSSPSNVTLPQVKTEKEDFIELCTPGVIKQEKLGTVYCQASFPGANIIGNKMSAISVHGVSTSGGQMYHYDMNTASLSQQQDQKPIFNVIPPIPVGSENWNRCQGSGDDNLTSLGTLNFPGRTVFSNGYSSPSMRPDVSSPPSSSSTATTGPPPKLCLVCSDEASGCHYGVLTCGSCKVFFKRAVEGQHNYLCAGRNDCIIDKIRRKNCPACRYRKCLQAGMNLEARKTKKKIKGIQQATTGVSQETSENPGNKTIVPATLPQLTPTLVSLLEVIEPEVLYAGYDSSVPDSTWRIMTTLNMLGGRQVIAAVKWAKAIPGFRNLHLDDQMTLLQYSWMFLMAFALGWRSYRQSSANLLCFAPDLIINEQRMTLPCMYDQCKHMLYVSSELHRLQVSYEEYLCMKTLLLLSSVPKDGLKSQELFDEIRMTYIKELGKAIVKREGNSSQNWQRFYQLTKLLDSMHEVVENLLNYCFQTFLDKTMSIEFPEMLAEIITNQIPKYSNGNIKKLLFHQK
Method in brief: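 Agonist mode in a HeLa line carrying a GRE-controlled beta-lactamase reporter. Compounds act for 18 h at 37 C before a 2 h room-temperature FRET substrate step and fluorescence reading.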

[20] = target: Glucocorticoid receptor (Homo sapiens) (UniProt P04150); experiment: qHTS assay to identify small molecule antagonists of the glucocorticoid receptor (GR) signaling pathway (AID 720692; active = well fitted inhibition curve with a large enough effect in the signal ratio in the repeat runs, not every such curve was filed as active; the % refers to the signal ratio; also: potency is read from the fitted curve at half-maximal effect)
Method in brief: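 Cells plated, rested 4 h at 37 C/5% CO2; compounds in DMSO pin-transferred; dexamethasone added to 5 nM final; 18 h at 37 C; B/G FRET substrate added, 2 h room temperature; fluorescence measured.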
% is scaled to controls: 0 for no effect and ±100 for the full control effect.

Cc1cc(C2CC2)nc(Nc2ccccc2)n1
inactive: Potency [1] | Potency [2] | Potency [3] | Potency [4] | outcome [5] | Potency [6] | Potency [7] | outcome [8] | Potency [9] | outcome [10] | outcome [11] | outcome [12] | Potency [13] | Potency [14] | Potency [15]

O=[N+]([O-])c1ccccc1-c1ccccc1
inactive: Potency [1] | Potency [3] | Potency [4] | Potency [16] | Potency [17] | outcome [5] | Potency [6] | Potency [7] | outcome [18] | outcome [8] | Potency [9] | outcome [10] | outcome [11] | outcome [12] | Potency [13] | Potency [14] | Potency [15]

O=Cc1ccccc1
inactive: Potency [1] | Potency [3] | Potency [4] | Potency [16] | Potency [17] | outcome [5] | Potency [6] | Potency [7] | outcome [18] | outcome [8] | Potency [9] | outcome [10] | outcome [11] | outcome [12] | Potency [13] | Potency [14] | Potency [15]

CCOC(=O)CCN(SN(C)C(=O)Oc1cccc2c1OC(C)(C)C2)C(C)C
inactive: Potency [1] | Potency [2] | Potency [3] | Potency [4] | Potency [6] | Potency [7] | outcome [18] | outcome [8] | Potency [9] | outcome [10] | outcome [11] | outcome [12] | Potency [13] | Potency [14] | Potency [15] | Potency [19] | Potency [20]

Oc1ccc(Cl)c(Cl)c1
inactive: Potency [1] | Potency [2] | Potency [3] | Potency [6] | Potency [7] | outcome [18] | outcome [8] | Potency [9] | outcome [11] | outcome [12] | Potency [13] | Potency [14] | Potency [15]
active: Potency [17] 6.75 µM

CC(C)(C)c1ccc(OP(=O)(Oc2ccccc2)Oc2ccccc2)cc1
active: Potency [17] 9.75 µM
inactive: Potency [1] | Potency [2] | Potency [3] | Potency [6] | Potency [7] | outcome [18] | outcome [8] | Potency [9] | outcome [10] | outcome [11] | outcome [12] | Potency [13] | Potency [14] | Potency [15]

CCN(CC)Cc1nccn1-c1ccc([N+](=O)[O-])cc1C(=O)c1ccccc1Cl
inactive: Potency [1] | Potency [3] | Potency [16] | Potency [17] | outcome [5] | Potency [6] | Potency [7] | outcome [18] | outcome [8] | Potency [9] | outcome [10] | outcome [11] | outcome [12] | Potency [13] | Potency [14] | Potency [15] | Potency [19] | Potency [20]

CC[C@]1(O)CC[C@H]2[C@@H]3CCC4=CCCC[C@@H]4[C@H]3CC[C@@]21C
active: Potency [1] 3.76 µM | Potency [17] 7.5 µM | Potency [20] 1.69 µM
inactive: Potency [2] | Potency [3] | outcome [5] | Potency [6] | Potency [7] | outcome [18] | outcome [8] | Potency [9] | outcome [10] | outcome [11] | outcome [12] | Potency [13] | Potency [14] | Potency [15]

CC(Cl)CCl (centres undefined)
inactive: Potency [1] | Potency [2] | Potency [3] | Potency [16] | Potency [17] | outcome [5] | Potency [6] | Potency [7] | outcome [18] | outcome [8] | Potency [9] | outcome [10] | outcome [11] | outcome [12] | Potency [13] | Potency [14] | Potency [15] | Potency [19] | Potency [20]

CNC(C)(C)Cc1ccccc1
inactive: Potency [1] | Potency [3] | Potency [4] | Potency [16] | fluorescence, relative to Rose Bengal [5] -0.065% [at 18.6 µM] | fluorescence, % of fluorescein control [6] -0.216% [at 18.6 µM] | fluorescence, % of fluorescein [8] 0.0122% [at 18.6 µM] | fluorescence, % of fluorescent control [9] -0.0376% [at 18.6 µM] | activity change [10] 0.136% [at 18.6 µM] | fluorescence, % of fluorescent control [11] -0.277% [at 18.6 µM] | fluorescence, % of Rose Bengal [12] -0.143% [at 18.6 µM] | fluorescence, % of fluorescent control [13] -0.0785% [at 18.6 µM] | fluorescence, % of fluorescein control [14] 0.134% [at 18.6 µM] | fluorescence, % of fluorescent control [15] -0.0567% [at 18.6 µM] | Potency [19] | Potency [20]

CCN(CC)CCN1C(=O)CN=C(c2ccccc2F)c2cc(Cl)ccc21
inactive: Potency [1] | Potency [2] | Potency [3] | Potency [16] | outcome [5] | Potency [6] | Potency [7] | outcome [18] | outcome [8] | Potency [9] | outcome [11] | outcome [12] | Potency [13] | Potency [14] | Potency [15] | Potency [19] | Potency [20]

COc1ccc2c3c1O[C@H]1[C@H](O)CC[C@H]4[C@@H](C2)N(C)CC[C@@]341
inactive: Potency [1] | Potency [3] | Potency [4] | Potency [17] | Potency [6] | Potency [7] | outcome [18] | outcome [8] | Potency [9] | outcome [10] | outcome [11] | outcome [12] | Potency [13] | Potency [14] | Potency [15] | Potency [19] | Potency [20]

CN/C(=N\[N+](=O)[O-])NCc1cnc(Cl)s1
inactive: Potency [1] | Potency [2] | Potency [3] | Potency [16] | Potency [6] | Potency [7] | outcome [18] | outcome [8] | Potency [9] | outcome [10] | outcome [11] | outcome [12] | Potency [13] | Potency [14] | Potency [15]

CC1=C2C[C@H]3[C@@H](CC=C4C[C@@H](O)CC[C@@]43C)[C@@H]2CC[C@]12O[C@@H]1C[C@H](C)CN[C@H]1[C@H]2C
inactive: Potency [1] | Potency [3] | Potency [4] | outcome [5] | Potency [6] | Potency [7] | outcome [18] | outcome [8] | Potency [9] | outcome [11] | outcome [12] | Potency [13] | Potency [14] | Potency [15] | Potency [19]
